# Test results reported in PubChem BioAssay (NCI).
# This is part of a sample that, as a whole, favours compounds with a hit. Of some 83,000 tested, about 20% had one in any assay.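 Negative percent growth values reflect cell death: -40 means 40% of the cells present at the start died, and -100 means all died.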 A number with no mark means an inactive call. Active and inactive are the calls of the source. Rule for the calls: active = growth percent below 10; inactive = the rest.
# How the values were obtained:
# Experiment in all cases: NCI-60 one-dose screen, 48 h (100 = growth as untreated, 0 = no growth, -100 = all killed)
# Conditions in all cases: 10 µM unless noted
# DU-145 prostate = system: DU-145 prostate
# K-562 leukemia = system: K-562 leukemia
# MALME-3M melanoma = system: MALME-3M melanoma
# MDA-MB-231 breast = system: MDA-MB-231 breast
# RXF 393 renal = system: RXF 393 renal
# SF-268 CNS = system: SF-268 CNS
# SF-295 CNS = system: SF-295 CNS
# SF-539 CNS = system: SF-539 CNS
# UACC-257 melanoma = system: UACC-257 melanoma
# M14 melanoma = system: M14 melanoma
# HCT-15 colon = system: HCT-15 colon
# HT29 colon = system: HT29 colon
# SNB-75 CNS = system: SNB-75 CNS
# SNB-19 CNS = system: SNB-19 CNS
# U251 CNS = system: U251 CNS
# PC-3 prostate = system: PC-3 prostate
# SK-MEL-5 melanoma = system: SK-MEL-5 melanoma
# UACC-62 melanoma = system: UACC-62 melanoma
# LOX IMVI melanoma = system: LOX IMVI melanoma
# SK-MEL-28 melanoma = system: SK-MEL-28 melanoma
SMILES,growth (DU-145 prostate),growth (K-562 leukemia),growth (MALME-3M melanoma),growth (MDA-MB-231 breast),growth (RXF 393 renal),growth (SF-268 CNS),growth (SF-295 CNS),growth (SF-539 CNS),growth (UACC-257 melanoma),growth (M14 melanoma),growth (HCT-15 colon),growth (HT29 colon),growth (SNB-75 CNS),growth (SNB-19 CNS),growth (U251 CNS),growth (PC-3 prostate),growth (SK-MEL-5 melanoma),growth (UACC-62 melanoma),growth (LOX IMVI melanoma),growth (SK-MEL-28 melanoma)
C/C(=N/NC(N)=S)c1sc(Nc2cccc(Cl)c2)nc1C,81.7%,68.7%,93.1%,65%,89.6%,75.1%,88.7%,83.7%,101%,88.3%,57.8%,79%,120%,87.9%,89.8%,74.8%,87.1%,92.9%,63.6%,94.8%
COc1cc(C2CC(c3cccc(Br)c3)=NN2C(C)=O)cc(OC)c1OC (stereo not given),20%,49.2%,54.2%,4.94% (active),33.3%,55.3%,0.219% (active),-5.96% (active),81.7%,8.38% (active),13.4%,13.8%,12%,40.8%,12.2%,37.1%,23%,14.8%,50.1%,70.2%
O=C(Cc1ccc2c(c1)OCCO2)Nc1nc2ccc(F)cc2s1,107%,76.3%,97.3%,115%,43%,119%,106%,101%,109%,100%,77.2%,105%,84.5%,116%,103%,93.2%,91.1%,102%,93.8%,111%
Cc1cc(=O)oc2cc(OC(=O)N3CCN(C)CC3)ccc12,110%,90.3%,103%,104%,121%,101%,104%,96.3%,106%,95.5%,99.4%,114%,73.1%,100%,107%,96.7%,102%,97.6%,95.1%,101%
Cc1cc(O)c(C2=NN(c3ccc(S(N)(=O)=O)cc3)C(/C=C/c3ccccc3)C2)cc1Cl (stereo not given),36.4%,31.2%,24.6%,47.7%,30%,24.1%,38.5%,13.4%,64.6%,29.8%,85.7%,33.5%,51.3%,66.4%,22.5%,32.6%,19.1%,-10.9% (active),18.5%,23.9%
COC(=O)c1ccc2[nH]c(O)c(C(=Nc3ccc(N(C)C(=O)CN4CCN(C)CC4)cc3)c3ccccc3)c2c1,21.5%,9.67% (active),-6.01% (active),22.6%,-39.3% (active),27.7%,27.3%,-25.5% (active),35.4%,11.2%,12.3%,21.3%,-4.83% (active),42.6%,31.4%,36.3%,38.3%,74.6%,16.3%,29.3%
CCOc1c(B(O)O)cccc1-c1nc2ccc3[nH]ncc3c2c2c1CCCC2,66.9%,63.4%,101%,33.9%,-5.22% (active),58.6%,59.3%,18.6%,135%,120%,48.4%,78.7%,-38.5% (active),85.2%,75.4%,68.3%,86.7%,88.1%,37%,96.5%
